In the library only some 19% were active in any assay of this set; here they are far more common.
HT1080 IDH1KD tx = HT-1080 IDH1 knockdown cell toxicity (counter line); HT-1080 IDH1 knockdown viability, ATP luminescence, 48 h; Potency, µM (highest dose often 46.1 µM), for inactives: top-dose activity, negative = toxicity, most hits filed as cytotoxic; hit rate 2% among 360,000;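 note: 0% = DMSO wells and -100% = cell-free medium wells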
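Assay cells: HT-1080 with IDH1 knockdown, 750 per well, RPMI/5% FBS. Exposure: 48 h at 37 °C following 2 h pre-incubation. Read: CellTiter-Glo luminescence; fitted concentration-response, curve class assigned.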
KB-3-1 cytotox = kills parental KB-3-1 adenocarcinoma cells; KB-3-1 viability, CellTiter-Glo ATP luminescence, 72 h; Potency, µM (top dose mostly 46.1 µM), actives largely listed as cytotoxic; hit rate 1.4% among 400,000; AID 1347075; note: nearly all actives have a fitted effect of over 60% in size
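Screening of KB-3-1 cells (DMEM, 10% FBS, phenol-red free) ran from lowest to highest compound concentration; after 72 h at 37 °C viability was read luminescently and curves fitted.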
KB-V1 MDR tox = KB-V1 MDR subline cytotoxicity; KB-V1 MDR cells viability, CellTiter-Glo, 72 h; Potency, µM (series often up to 46.1 µM), actives largely listed as cytotoxic; hit rate 3.4% among 400,000; AID 1347076; note: nearly all actives have a fitted effect of over 60% in size
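Drug-selected KB-V1 cells, grown in DMEM lacking phenol red with 10% FBS, receive compound titrations; after three days at 37 degrees C, surviving cell ATP is quantified by CellTiter-Glo luminescence and responses normalized and curve-fitted.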
HT1080-NT tox = kills 2HG-producing HT-1080-NT fibrosarcoma cells. Potency, µM (series often up to 46.1 µM), for the others: top-dose activity, negative = less viability, hits mostly cytotoxic. AID 686970. hit rate 1.6% among 360,000. HT-1080-NT fibrosarcoma viability, CellTiter-Glo ATP luminescence, 48 h;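 note: NT is the 2HG producing partner of a matched IDH1 knockdown line; 0% = DMSO-treated cells and -100% = media-only wells without cells; nearly all actives have a fitted effect of over 55% in size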
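750 cells/well, RPMI + 5% FBS; 2 h settle, compound pin-transfer, 48 h at 37 degrees C. CellTiter-Glo 10 min RT, luminescence. Normalized to DMSO and media-only wells.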
DT40 TDP1 CPT = DT40-hTDP1 cell growth loss with CPT; chicken DT40 Tdp1-/-;hTDP1 cells + 20 nM CPT, ATP luminescence, 48 h; Potency, µM (doses to about 46.2 µM), inactives show at the highest dose activity change, negative = growth inhibition, hits mostly inhibitors; AID 686979; hit rate 12% among 420,000; note: nearly all actives have a fitted effect of over 55% in size
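Chicken DT40 Tdp1-/- cells complemented with human TDP1, 400 cells/well, exposed to compounds plus 20 nM camptothecin for at least 48 h at 37 C; viability read as ATP content by CellTiter-Glo luminescence.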
DT40 TDP1 no CPT = qHTS for Inhibitors of human tyrosyl-DNA phosphodiesterase 1 (TDP1): qHTS in cells in absence of CPT | hit rate 15% among 420,000 | AID 686978, 2013 | Potency, µM (highest dose often 46.2 µM), inactives show top-dose activity change, negative = growth inhibition, actives largely listed as inhibitors | DT40 Tdp1-/- hTDP1 cells, no CPT, ATP luminescence, 48 h; note: nearly all actives have a fitted effect of over 55% in size
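Readout: luminescence from CellTiter-Glo after 30 min in the dark at RT. Cells: DT40 Tdp1-/- with stable hTDP1, 400/well. Exposure: compounds alone, ≥48 hr, 37 °C.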
* marks the source's active call; other numbers are inactive results; i = inactive; ? = inconclusive; / = no result shown; [ ] = another dose, or the depositor's remark. Calls come from the whole dose curve; as a rule, active = well fitted curve in the direction sought with a large enough effect; inconclusive = small, poorly fitted or top-dose-only effect, or another doubt; inactive = no such curve, though single readings can be large; an effect the other way counts as inactive or inconclusive. Unless noted, % is set by controls: 0 for no effect and ±100 for the full control effect; potency is the fitted concentration of half-maximal effect.

SMILES | HT1080 IDH1KD tx | KB-3-1 cytotox | KB-V1 MDR tox | HT1080-NT tox | DT40 TDP1 CPT | DT40 TDP1 no CPT
O=c1cc(N=Nc2ccc(Cl)cc2)[nH]c(=O)[nH]1 | 14.1% | ? | i | 1.4% | 0.517µM* | 0.92µM*
COc1ccccc1-c1nc(SCC(=O)c2ccc(Cl)cc2)n[nH]1 | / | ? | i | / | -14.1% | -19.4%
CC(CNC(=O)C1CCN(Cc2cc3ccccc3n2Cc2ccccc2)CC1)c1ccccc1 (configuration not stated) | / | i | i | / | 23.1µM* | 16.4µM*
C=CCn1c(SCC(=O)NCc2ccco2)nc2sc3c(c2c1=O)CCCC3 | -9.9% | i | i | 0.1% | 1.6% | -21.1%
COc1ccc(CNC(=O)CNC(C)c2ccc(F)cc2)cc1 (configuration not stated) | 5.2% | i | i | -2.2% | -10.1% | -2.7%
COc1ccc(OCC(=O)Nc2cc(-c3nn(C)c(=O)c4ccccc34)ccc2OC)cc1 | -19.1% | i | ? | -13.4% | 16.4µM* | 16.4µM*
Cc1ccc(C(=O)Nc2cccc(C(=O)NC3CCCC3)c2)cc1 | -20.2% | i | ? | -3.4% | ? | 16.4µM*
COCCNC(=O)c1ccc2c(c1)nc(C)n2-c1cccc(Cl)c1 | 9.0% | i | i | 16.7% | -2.8% | 15.9%
COc1cc(NC(=O)Cn2c(=O)cc(C)c3c(C)nn(-c4ccc(C)cc4)c32)cc(OC)c1 | / | i | i | / | -9.4% | -14.2%
COC(=O)c1ccc2nc(Nc3nc4c(F)cc(F)cc4s3)sc2c1 | -4.7% | ? | i | -10.3% | ? | 16.4µM*
Cc1ccc(C(=O)COC(=O)CCC(=O)Nc2ccc(Oc3cc(C)ccc3C(C)C)cc2)cc1 | / | i | i | / | ? | ?
CCOC(=O)c1c(NC(C)=O)sc2c(OCC(O)CN(CC)CC)c(Br)ccc12 (configuration not stated) | ? | i | i | -2.6% | ? | 20.6µM*
COc1ccc(OC)c(-c2nn(-c3ccccc3)cc2C(=O)NCC(c2ccco2)N2CCCC2)c1 (configuration not stated) | -1.8% | i | i | -0.3% | ? | 20.6µM*
COc1cc(C(C)=O)ccc1OCC(=O)Nc1ccc(Cl)c(S(=O)(=O)N2CCOCC2)c1 | -1.4% | i | ? | 0.1% | 23.1µM* | 18.4µM*
CCc1ccc(S(=O)(=O)Nc2cccc(-c3ccc4nnc(C)n4n3)c2)s1 | -14.0% | ? | i | -22.4% | 23.1µM* | 16.4µM*
CCCN(CCC)CCCNC(=O)c1cc2c(=O)n(C)c3ccccc3c2n1C | -19.1% | ? | i | ? | ? | 25.9µM*
CCOC1=C2[C@@H](CN(S(=O)(=O)c3ccc(C)cc3)[C@H]2c2ccccc2F)[C@H]2C(=O)N(CC)C(=O)[C@H]2C1 | 6.1% | i | i | 2.8% | ? | ?
Cc1ccccc1C(=O)Nc1ccc2nc(N3CCCCC3)cc(C)c2c1 | / | i | i | / | ? | 20.6µM*
CC(C)C[C@H]1COc2cccc(N3CCN(Cc4ccccc4F)CC3)c2S(=O)(=O)N1 | -20.2% | i | i | ? | ? | 18.4µM*
CC(C)(C)S(=O)N1Cc2cc(CO)cc(CCO)c2[C@@H]1CCO (some centres not stated) | 6.7% | i | i | -0.6% | 0.9% | -4.7%
O=c1c2oc3ccccc3c2n(Cc2ccc(Cl)cc2)c(=O)n1Cc1ccco1 | / | i | i | / | -11.3% | -16.8%
Cc1ccc(OCC(=O)Nc2ccc3nc(SCC(=O)N(C)c4ccccc4)sc3c2)cc1 | / | i | ? | / | ? | 14.6µM*
O=C1C(Cl)=C(NCCN2CCCCC2)C(=O)c2ccccc21 | 23.1µM* | ? | ? | 14.6µM* | 4.11µM* | ?
CCN(CC(=O)Nc1ccccc1C(F)(F)F)C(=O)CN1C(=O)NC(C)(c2ccc3ccccc3c2)C1=O (configuration not stated) | -0.8% | i | ? | -8.5% | ? | -13.4%
CCC(C)c1ccc(NC(=O)C2CCN(c3ncccn3)CC2)cc1 (configuration not stated) | -13.3% | ? | 18.4µM* | ? | ? | ?
SMILES | HT1080 IDH1KD tx | KB-3-1 cytotox | KB-V1 MDR tox | HT1080-NT tox | DT40 TDP1 CPT | DT40 TDP1 no CPT
CCn1c(=O)c2ccccc2n2c(SCC(=O)NCc3cccs3)nnc12 | -0.8% | i | i | 6.5% | -26.5% | -8.9%
O=C(Nc1ccccc1)N(CCc1nc2ccccc2[nH]1)C1CCCC1 | 0.6% | i | 16.4µM* | -18.1% | -5.1% | -7.7%
CC(C)NC(=O)N(C)C[C@H]1Oc2cc(Br)ccc2S(=O)(=O)N([C@H](C)CO)C[C@H]1C | -6.4% | ? | i | 6.2% | -26.2% | -6.8%
S=C1NCN(CCc2ccccc2)CN1Cc1ccccc1 | 3.5% | i | i | -4.6% | ? | ?
O=C(NC(Cc1cn(Cc2ccccc2)cn1)C(=O)O)OCC1c2ccccc2-c2ccccc21 (configuration not stated) | 17.4% | i | i | 10.4% | 14.6µM* | 13µM*
Cc1ccc(OCCn2cc(/C(N)=N/O)c3ccccc32)cc1C | -22.9% | i | i | -17.3% | -22.3% | ?
CCOC(=O)C(C)(C)N(Cc1cccc(C)c1)S(=O)(=O)c1ccc(Cl)c([N+](=O)[O-])c1 | ? | 20.6µM* | i | -10.5% | 23.1µM* | 14.6µM*
COc1ccc(Cl)cc1C(=O)NC1CC(C)(C)NC(C)(C)C1 | -0.5% | i | i | -9.6% | -1.4% | 17.0%
CCN(CC(=O)Nc1ccc(OC)cc1)C(=O)Cc1cccs1 | -2.7% | i | i | -2.0% | -1.1% | 9.1%
COCCNC(=O)C1(C)CCN(C(=O)c2sc(-c3ccccc3)nc2C)C1 (configuration not stated) | 24.9% | i | i | 17.5% | -6.3% | -6.6%
CCOC(=O)c1c(NS(=O)(=O)c2ccc(Br)cc2)sc2c1CCC2 | 3.0% | i | i | -0.6% | ? | ?
Cc1ccc(-n2c(N)c(C#N)c(-c3ccc(Cl)cc3)c(C#N)c2=O)cc1 | -19.4% | i | i | -14.0% | ? | -19.0%
Cc1nc2c(-c3ccc(F)cc3)cnn2c(N)c1-c1ccc(F)cc1 | -0.2% | i | ? | 3.0% | 20.6µM* | 4.61µM*
CCCNC(=O)C1(C)CCCN(C(=O)c2ccc(C)c(F)c2)C1 (configuration not stated) | 6.9% | i | i | 21.7% | -18.8% | -20.5%
CCOc1cc(S(=O)(=O)N(Cc2ccccc2)Cc2ccccc2)c(OCC)cc1-n1cnnn1 | -3.5% | i | 3.66µM* | 2.7% | ? | -17.2%
O=C1C=C(c2ccccc2)CC(c2cccs2)C1n1cnc([N+](=O)[O-])c1 (configuration not stated) | -3.0% | i | i | -2.0% | ? | ?
COCC(=O)Nc1cc([N+](=O)[O-])ccc1C | 0.4% | i | ? | 1.9% | 23.1µM* | ?
CC[C@]12c3[nH]c4ccc(OC)cc4c3CCN1C(=O)C(CC(=O)NC/C=C(\C)CCC=C(C)C)C[C@@H]2C(=O)N1CCN(C(=O)C2CC2)CC1 (some centres not stated) | -11.6% | i | ? | -1.9% | ? | ?

Bioassay records as filed in PubChem.
